Measurements: PubChem BioAssay (NCATS)
Results filed as inconclusive are left out. A call without a number means that no potency is given here. Active and inactive are the calls of the source. Calls come from the whole dose curve; as a rule, active = well fitted inhibition curve with a large enough effect; inconclusive = small, poorly fitted or top-dose-only effect; inactive = flat fitted curve, though single readings scatter. Peptide text beside a SMILES is read from it.

Tests used:
Assay in all cases: qHTS profiling for inhibitors of Plasmodium falciparum proliferation (AID 504749); note: nearly all actives have a fitted effect of over 60% in size
Conditions in all cases: P. falciparum in erythrocytes, SYBR Green DNA, 72 h; series mostly up to 28.7 µM
CP329 = test system: CP329
Method in brief: (§1)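 Fluorescence of SYBR Green-bound parasite DNA, read at 485/535 nm, served as the growth measure. Infected erythrocytes were cultured with compound 72 h; artemisinin (0.29 uM) and DMSO wells defined the normalization range.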

CP335 = test system: CP335
Method in brief: as §1

DFO2036 = test system: DFO2036
Method in brief: as §1

DIV14 = test system: DIV14
Method in brief: as §1

DIV17 = test system: DIV17
Method in brief: as §1

DIV30 = test system: DIV30
Method in brief: as §1

Dd2 = test system: Dd2
Method in brief: as §1

ECU = test system: ECU
Method in brief: as §1

FAB9 = test system: FAB9
Method in brief: as §1

GB4 = test system: GB4
Method in brief: as §1
Potency is the fitted concentration of half-maximal effect.

Row | Structure (SMILES) | Potency (CP329) | Potency (CP335) | Potency (DFO2036) | Potency (DIV14) | Potency (DIV17) | Potency (DIV30) | Potency (Dd2) | Potency (ECU) | Potency (FAB9) | Potency (GB4)
1 | C[C@H](Cn1cnc2c(N)ncnc21)OCP(=O)(O)O | inactive | inactive | inactive | inactive | inactive | inactive | inactive | inactive | inactive | inactive
2 | C=CCc1cc(OC)c(O)c(C(=O)NCCO)c1 | inactive | inactive | inactive | inactive | inactive | inactive | inactive | inactive | inactive | inactive
3 | c1ccc2[nH]c(-c3cscn3)nc2c1 | inactive | inactive | inactive | inactive | inactive | inactive | inactive | inactive | inactive | inactive
4 | O=C(NC(Cc1cc(=O)[nH]c2ccccc12)C(=O)O)c1ccc(Cl)cc1 (stereo unspecified) | inactive | inactive | inactive | inactive | inactive | inactive | inactive | inactive | inactive | inactive
5 | CS(=O)(=O)OCCCCOS(C)(=O)=O | inactive | inactive | inactive | inactive | inactive | inactive | inactive | inactive | inactive | inactive
6 | Nc1ccc(S(N)(=O)=O)cc1 | inactive | inactive | inactive | inactive | inactive | inactive | inactive | inactive | inactive | inactive
7 | CC1(C)CCC(C)(C)c2cc(NC(=O)c3ccc(C(=O)O)cc3)ccc21 | inactive | inactive | inactive | inactive | inactive | inactive | inactive | inactive | inactive | inactive
8 | CCCc1cc(=O)[nH]c(=S)[nH]1 | inactive | inactive | inactive | inactive | inactive | inactive | inactive | inactive | inactive | inactive
9 | Cc1cc2c(s1)Nc1ccccc1N=C2N1CCN(C)CC1 | inactive | inactive | inactive | inactive | inactive | inactive | inactive | inactive | inactive | –
10 | CCOC(=O)c1c(C)n(C)c2ccc(O)cc12 | inactive | inactive | inactive | inactive | inactive | inactive | inactive | inactive | inactive | inactive
11 | CCCCCCCCCCCCCCCCCCCCCCO | inactive | inactive | inactive | inactive | inactive | inactive | inactive | inactive | inactive | inactive
12 | COC(=O)[C@H](Cc1ccccc1)NC(=O)[C@@H](N)CC(=O)O (H-Asp-Phe-OMe) | inactive | inactive | inactive | inactive | inactive | inactive | inactive | inactive | inactive | inactive
13 | CNC[C@@H](O)[C@@H](O)[C@H](O)[C@H](O)CO | inactive | inactive | inactive | inactive | inactive | inactive | inactive | inactive | inactive | inactive
14 | Cc1cccc(C)c1OCC(=O)N[C@@H](Cc1ccccc1)[C@@H](O)C[C@H](Cc1ccccc1)NC(=O)[C@H](C(C)C)N1CCCNC1=O | 12000 nM (active) | 4780 nM (active) | 3980 nM (active) | 1900 nM (active) | 1900 nM (active) | 1900 nM (active) | 10000 nM (active) | 1000 nM (active) | 11200 nM (active) | 3790 nM (active)
15 | CN(C)CCc1c[nH]c2ccc(Cn3cncn3)cc12 | inactive | inactive | inactive | inactive | inactive | inactive | inactive | inactive | inactive | inactive
16 | CC(C)(S)[C@@H](N)C(=O)O | inactive | inactive | inactive | inactive | inactive | inactive | inactive | inactive | inactive | inactive
17 | Cc1ncc([N+](=O)[O-])n1CC(C)O (stereo unspecified) | inactive | inactive | inactive | inactive | inactive | inactive | inactive | inactive | inactive | inactive
18 | C[Se]CCC(N)C(=O)O (stereo unspecified) | inactive | inactive | inactive | inactive | inactive | inactive | inactive | inactive | inactive | inactive

Row | Structure (SMILES) | Potency (CP329) | Potency (CP335) | Potency (DFO2036) | Potency (DIV14) | Potency (DIV17) | Potency (DIV30) | Potency (Dd2) | Potency (ECU) | Potency (FAB9) | Potency (GB4)
19 | N[C@@H](Cc1cc(I)c(Oc2cc(I)c(O)c(I)c2)c(I)c1)C(=O)O | inactive | inactive | inactive | inactive | inactive | inactive | inactive | inactive | inactive | inactive
20 | Oc1ccc(OCc2ccccc2)cc1 | inactive | inactive | inactive | inactive | inactive | inactive | inactive | inactive | inactive | inactive
21 | O=C(O)c1cccnc1Nc1cccc(C(F)(F)F)c1 | inactive | inactive | inactive | inactive | inactive | inactive | inactive | inactive | inactive | inactive
22 | Nc1cccc2c1CN(C1CCC(=O)NC1=O)C2=O (stereo unspecified) | inactive | inactive | inactive | inactive | inactive | inactive | inactive | inactive | inactive | inactive
23 | C[C@]12CCC(=O)C=C1CC[C@@H]1[C@H]2[C@@H](O)C[C@@]2(C)[C@H]1CC[C@]2(O)C(=O)CO | inactive | inactive | inactive | inactive | inactive | inactive | inactive | inactive | inactive | inactive
24 | CC(S)C(=O)NCC(=O)O (stereo unspecified) | inactive | inactive | inactive | inactive | inactive | inactive | inactive | inactive | inactive | inactive
25 | O=P(O)(O)C(O)(Cn1ccnc1)P(=O)(O)O | inactive | inactive | inactive | inactive | inactive | inactive | inactive | inactive | inactive | inactive
26 | CN(C)c1ccc2nc3ccc(=[N+](C)C)cc-3sc2c1 | 60.1 nM (active) | 37.9 nM (active) | 70.8 nM (active) | 26.9 nM (active) | 19 nM (active) | 67.5 nM (active) | 39.8 nM (active) | 25.1 nM (active) | 31.6 nM (active) | 30.1 nM (active)
27 | CN1C(C(=O)Nc2ccccn2)=C(O)c2sccc2S1(=O)=O | inactive | inactive | inactive | inactive | inactive | inactive | inactive | inactive | inactive | inactive
28 | O=C(NCCO[N+](=O)[O-])c1cccnc1 | inactive | inactive | inactive | inactive | inactive | inactive | inactive | inactive | inactive | inactive
29 | CCCOc1ccc2nc(NC(=O)OC)[nH]c2c1 | inactive | inactive | inactive | inactive | inactive | inactive | inactive | inactive | inactive | inactive
30 | COC1=C(OC)C(=O)C(CCCCCCCCCCO)=C(C)C1=O | inactive | inactive | inactive | inactive | – | inactive | inactive | inactive | inactive | –
31 | CC1(C)NC(=O)N(c2ccc([N+](=O)[O-])c(C(F)(F)F)c2)C1=O | inactive | inactive | inactive | inactive | inactive | inactive | inactive | inactive | inactive | inactive
32 | CCC1=C(C)CN(C(=O)NCCc2ccc(S(=O)(=O)NC(=O)NC3CCC(C)CC3)cc2)C1=O (stereo unspecified) | inactive | inactive | inactive | inactive | inactive | inactive | inactive | inactive | inactive | inactive
33 | Nc1cc(C(Cl)=C(Cl)Cl)c(S(N)(=O)=O)cc1S(N)(=O)=O | inactive | inactive | inactive | inactive | inactive | inactive | inactive | inactive | inactive | inactive
34 | COc1cc2c(cc1OC)C1CC(=O)C(CC(C)C)CN1CC2 (stereo unspecified) | inactive | inactive | inactive | inactive | inactive | inactive | inactive | inactive | inactive | inactive
35 | COC(=O)C1=C(C)NC(C)=C(C(=O)OCCCN2CCC(c3ccccc3)(c3ccccc3)CC2)C1c1cccc([N+](=O)[O-])c1 (stereo unspecified) | 8490 nM (active) | 4260 nM (active) | 7940 nM (active) | 3380 nM (active) | 4260 nM (active) | 4780 nM (active) | 3550 nM (active) | 4470 nM (active) | – | 1900 nM (active)
36 | O=C(O)c1cccc(-c2noc(-c3ccccc3F)n2)c1 | inactive | inactive | inactive | inactive | inactive | inactive | inactive | inactive | inactive | inactive
